Measured values taken from the supplement of paper PMC3334620.
Whole data set: some 33,000 sequences, median “E-score (-0.5 to 0.5)” near -0.017, cut for the highest 2% near 0.3. Many of the other results were omitted from the sample, so the highest values are more common in it than they were.

Each sequence was assayed against T1, Sut1 (UniProt P53032) (assay: PBM E-score (8-mer binding enrichment) (E-score (-0.5 to 0.5)); higher = stronger / more preferred TF binding). Conditions: protein concentration: 200 nM; construct: GST-full length.
T1 sequence: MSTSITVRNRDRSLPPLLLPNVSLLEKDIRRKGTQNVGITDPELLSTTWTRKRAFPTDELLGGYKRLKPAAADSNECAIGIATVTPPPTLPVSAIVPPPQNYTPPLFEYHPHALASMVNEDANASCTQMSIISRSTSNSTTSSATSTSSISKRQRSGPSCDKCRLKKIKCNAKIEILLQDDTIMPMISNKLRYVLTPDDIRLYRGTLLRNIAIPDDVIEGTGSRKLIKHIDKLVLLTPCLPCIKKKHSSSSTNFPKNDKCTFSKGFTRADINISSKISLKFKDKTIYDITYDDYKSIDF
Experimental: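 Universal 'all 10-mer' protein binding microarrays (Agilent AMADID 015681) probed with GST-tagged S. cerevisiae TFs (full-length or DBD) made by in vitro transcription/translation (PURExpress), about 100-200 nM. Bound TF was detected with fluorescent anti-GST. Each ungapped 8-mer (which stands for itself and its reverse complement) is scored by the PBM enrichment score (E-score), a modified Wilcoxon-Mann-Whitney statistic from -0.5 to +0.5, computed with the Universal PBM Analysis Suite. Scale: above 0.35 generally sequence-specific binding.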

Sequence	PBM E-score
ACGGAGGA	0.0201
TCCGACAA	0.337
AGGAATAC	-3e-05
GAAGATTA	0.109
CCTCCGAA	0.121
CAACCCGG	-0.157
CTCGGACC	0.368
GGTTAATA	0.163
CCCAAAAG	-0.0557
ACATCGCC	-0.112
GTAGGCAC	-0.102
CCTAATTA	0.039
CAGACTCC	0.0916
AGAACTCT	0.07
GGGAATAC	-0.0577
GAATTGTA	0.128
AGGAGCTA	-0.155
CCGGACCA	0.241
ACCAACCG	0.0755
CGTGACCC	-0.111
CTACCCAG	-0.18
GGAGTAAA	0.333
ATCCGTTC	0.147
ATGGAGTC	0.0281
CATCGGAC	0.37

Sequence	PBM E-score
CTATCGGA	0.337
AACCGGAA	0.229
TAATAATA	0.282
GGGACCTA	0.0551
TATTCCCA	0.139
GCAACTCC	0.299
CCTCCGCC	-0.221
CCAACTCA	-0.0222
ACAGTGTC	-0.114
ACTAAGTC	0.0911
CGGGAGAG	-0.0788
AACGGACG	0.0275
TACTCCAA	-0.0372
AAGGTTGA	0.0981
AATAGGCC	0.0314
CCATCAGA	-0.213
AATTCCAT	0.0698
CGGTACTC	-0.0748
AGGTCCAG	-0.0827
CCTTCACC	-0.231
ACACGGAT	0.0295
GCAGCTCC	0.00727
AATCCGAT	0.195
CCACTCCA	-0.174
AAATATGT	0.317

Sequence	PBM E-score
ACACCGGA	0.343
ACTTGCCT	-0.0394
ACCTCTCG	-0.047
GGAGTTCA	0.339
ACCCAACG	-0.0276
TCCGGAAA	0.411
ACTACTCT	-0.0164
GACTTCGC	0.0243
CAGCCCGA	-0.211
AATATACT	0.277
ACGCTAAC	-0.22
AGCTCAAG	-0.092
ATCCGAAG	0.101
AGGGCAGA	-0.348
CTCTTAAC	0.042
CAGACGAA	0.298
ATTATTTC	0.306
ATTATTTA	0.347
CCACGGAG	0.365
AGAAGCCC	0.167
CCCCGAAA	0.301
CTCTCAGA	-0.139
ATTATTTG	0.319
ACTCATCG	0.0167
ATAACGGG	0.0139

Sequence	PBM E-score
AGCTCCTA	-0.173
AAAAAAAC	0.159
AGTGGCCA	-0.202
GACACTGA	0.0506
GAAGATTC	0.171
ATACAATA	0.299
GCGTCTAA	-0.155
CAGTTTGG	-0.198
AGCTCGGA	0.336
GGACTTTA	0.347
ACACGGAG	0.409
GATCGGGC	-0.0436
ACAAGCAG	0.0716
GTAGCAGA	0.0197
TAAGAATA	-0.086
CTTTAATC	0.183
ACTCGGTC	-0.072
AAAAAGTA	0.125
CTCGCCCC	-0.298
AATTCCCT	-0.0468
CATAGCCC	-0.196
AACCGGTC	0.0286
AATCACGT	-0.0474
CAGTTGGG	-0.207
CTAGCTAG	0.132

Sequence	PBM E-score
CACTTATA	0.0975
GTCCGGTA	0.373
TAACCGGA	0.332
GGCTCCCA	-0.12
CGCCGAAG	0.0368
AGTTTTAT	0.211
CAAGTTGC	0.0786
ATCCGGTC	-0.00108
CGGACAAG	0.22
AATCCGGA	0.368
GATTCGCA	0.113
CGTCGGAA	0.196
GAATTGGA	0.0498
GGTTTATA	0.0479
GTTCGACA	-0.0722
AAATAAAG	0.224
CTAGTTGC	-0.0129
CCCGGTCC	-0.0342
TCCGAACA	0.399
AAAATTAC	0.237
CATTCCGG	0.194
ACTAAAAA	0.353
ACTATATA	0.308
GTTCCGGA	0.342
CCAACTCG	-0.141

Sequence	PBM E-score
TGCCTAAA	-0.00993
ACTCCGCG	0.476
TATATACA	0.316
CCCTCAGA	-0.309
CGGAGTAC	0.487
ATACTCCG	0.487
GATATACA	0.194
TGTCAGAA	-0.0161
CCGGCCGA	0.0979
CTCTGAGA	-0.0987
AGGACATA	-0.0903
GAATAGGC	-0.0173
CATCCGAA	0.151
AGCCTAGA	-0.224
ATTATAAT	0.378
AGCCAGCG	-0.249
CGGGAGAC	0.132
GCATTAAA	0.0763
GTACGGAA	0.22
CAGTTGAA	-0.00817
TATTCCGA	0.321
ACGTAGGC	-0.171
CGGACCTC	0.411
GCTCCGAC	0.267
GGACGTAA	-0.136

Sequence	PBM E-score
AATAAATA	0.374
AACTATCT	0.0634
ATATACAA	0.256
ATCGGACC	0.353
TCCGTAGA	0.361
CGCCGGCG	0.375
ATTAACAC	0.302
ACGGAAGA	0.147
GATTGAAA	0.303
ATTAAGAC	0.123
AAGCTCCC	-0.156
AAATGTAG	0.0326
GTGGGAAA	-0.0448
CAGTACGA	-0.0772
CCTTCGGC	-0.233
AGGCCTTA	-0.127
ACCAACGC	0.014
CGTAATAA	0.0956
ATGGTGTC	-0.14
AGGTCCGC	0.286
TACAGGCA	0.085
ATTCCGAC	0.219
